The values that follow come from PubChem BioAssay AID2205 (University of Pittsburgh Molecular Library Screening Center, 2009).

Out of some 200,000 compounds screened, about 1,600 (0.8%) were called active.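 Rule for the calls: active = plate Z-score above 3 for both tubulin-high and condensed-nucleus cell shares, with cell loss under 80%, at 10 µM; inactive = the rest, inconclusive results apart.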 This excerpt belongs to a sample that is enriched for actives.

The experiment can be described thus: microtubule stabilizers in HeLa cells, primary screen, imaging, high-content imaging (AID 2205).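 For % tubulin-high responders: anti alpha tubulin signal scored within the nucleus-defined area of each cell.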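 For toxicity: 0% = mean cell density of plate MIN control wells and 100% = no cells.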 The settings on record: HeLa tubulin immunostaining HCS, 24 h, at 10 µM; % Hoechst-high responders: measured here: nuclear condensation Hoechst responders, stronger effect = higher value; % tubulin-high responders: stronger effect = higher value; toxicity: measured here: cytotoxicity by cell density.
Regarding `Cc1cccc(-n2c(C)nc3cc(C(=O)N4CCC5(CC4)OCCO5)ccc32)c1`, the % Hoechst-high responders came to 32.4%, the % tubulin-high responders is 48.1% (active) and the toxicity is 34.2%.

Turning to `CN1CCN(C(=O)COc2ccc(C(C)(C)C)cc2Br)CC1`, the % Hoechst-high responders came out at 1.35%, the % tubulin-high responders is 1.46% (inactive) and the toxicity was 9.25%.

Regarding `C[N+]12CN3CN(CN(C3)C1)C2`, the % Hoechst-high responders was 0.953%, the % tubulin-high responders is 7.11% (inactive) and the toxicity is 4.73%.

Consider `CC(Cc1cccs1)NCc1ccc(Cl)cc1` (stereo not given), for which the % Hoechst-high responders was determined as 2.36%, the % tubulin-high responders was 3.24% (inactive) and the toxicity is 0.83%.

Take `Cc1cc(C)cc(NC(=S)NC2CC3CCCC(C2)N3Cc2cccs2)c1` (stereo not given): the % Hoechst-high responders stood at 1.98%, the % tubulin-high responders was 3.91% (inactive) and the toxicity was determined as 8.8%.

Consider `O=C(c1cc(-c2ccncc2)nc2ccccc12)N1CCC2(CC1)OCCO2`, for which the % Hoechst-high responders worked out at 1.52%, the % tubulin-high responders was 3.12% (inactive) and the toxicity came to 6.16%.

On to `COc1cc(-n2c(=S)[nH]c3ccc(C)cc3c2=O)c(Cl)cc1Cl`, for which the % Hoechst-high responders came out at 23.7%, the % tubulin-high responders is 12.4% (active) and the toxicity turned out to be 29%.

Regarding `Cc1cccc2c(CCN)c[nH]c12`, the % Hoechst-high responders came out at 2.2%, the % tubulin-high responders was 2.61% (inactive) and the toxicity was 4.06%.

Regarding `O=C(O)CCn1cc(C=C2C(=O)NC(=S)NC2=O)c(-c2cccc(Br)c2)n1`, the % Hoechst-high responders stood at 1.76%, the % tubulin-high responders is 1.65% (inactive) and the toxicity turned out to be 3.44%.

For the compound `Cc1ccc(-c2cc(C(=O)N3CCC4(CC3)OCCO4)no2)cc1`, the % Hoechst-high responders was 2.17%, the % tubulin-high responders is 2.98% (inactive) and the toxicity is 5.89%.
